From PubChem BioAssay (Tox21)
Results filed as inconclusive are left out. The source made the active and inactive calls. Unless noted, the call rests on the fitted dose curve; in most records, active means well fitted cell-killing curve with a large enough effect in the repeat runs; inconclusive means weak or mixed curves, or effect the other way; inactive means no such curve, though single readings can be large or run the other way.

Biological target: Peroxisome proliferator-activated receptor delta (Homo sapiens) (UniProt Q03181)
Experiment: qHTS assay to identify small molecule antagonists of the peroxisome proliferator-activated receptor delta (PPARd) signaling pathway (AID 743215; active means well fitted inhibition curve with a large enough effect in the signal ratio in the repeat runs, not every such curve was filed as active; the % refers to the signal ratio;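 further: cells stimulated with agonist L165041 at 300 nM final during compound exposure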)
Details: HEK293H PPARd-UAS-bla, beta-lactamase FRET ratio, antagonist, 17 h; series mostly up to 62 µM; ratio activity, negative = inhibition: at the top concentration
Method in brief: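 PPARd UAS-bla HEK293H cells were pre-incubated 5 h at 37 C, then given test compounds in DMSO plus agonist L165041 (300 nM final). After 17 h at 37 C, beta-lactamase FRET substrate was added; fluorescence read after 2 h at room temperature.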
On the % scale 0 is the no-effect control and ±100 the full control effect.

Sequence of Peroxisome proliferator-activated receptor delta (Homo sapiens) (Q03181 whole entry, looked up): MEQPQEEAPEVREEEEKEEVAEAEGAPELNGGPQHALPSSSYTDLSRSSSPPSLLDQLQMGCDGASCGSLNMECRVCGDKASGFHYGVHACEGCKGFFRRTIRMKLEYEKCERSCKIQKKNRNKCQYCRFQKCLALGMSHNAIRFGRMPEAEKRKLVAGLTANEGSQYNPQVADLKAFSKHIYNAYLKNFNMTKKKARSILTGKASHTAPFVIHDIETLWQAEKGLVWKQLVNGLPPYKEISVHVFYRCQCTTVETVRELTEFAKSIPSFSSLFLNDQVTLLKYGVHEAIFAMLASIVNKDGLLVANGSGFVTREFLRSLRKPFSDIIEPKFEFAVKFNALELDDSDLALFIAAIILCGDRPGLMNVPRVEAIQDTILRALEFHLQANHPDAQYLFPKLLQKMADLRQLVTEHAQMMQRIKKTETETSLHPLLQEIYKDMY

| SMILES | outcome | ratio activity, negative = inhibition |
| --- | --- | --- |
| O=C(O)CCCCCCCCC(=O)O | inactive | – |
| CN(C)c1ccc(O)c2c1C[C@H]1C[C@H]3[C@H](N(C)C)C(=O)C(C(N)=O)=C(O)[C@@]3(O)C(=O)C1=C2O | inactive | – |
| NC(=S)NNC(N)=S | inactive | – |
| c1ccc(Oc2ccccc2)cc1 | – | 3.67% (inactive) |
| CCCCCCCCCCN | inactive | – |
| C[Si]1(C)O[Si](C)(C)O[Si](C)(C)O[Si](C)(C)O1 | inactive | – |
| C=CC[N+](C)(C)CC=C | inactive | – |
| COc1ccc([N+](=O)[O-])cc1N | – | 12.2% (inactive) |
| O=C(O)c1ccc(C(=O)O)c(C(=O)O)c1 | inactive | – |
| NCCCCCCN | inactive | – |
| NCCNCCN | inactive | – |
| CCCCCC(=O)O | inactive | – |
| CC(C)(C)c1cc(Cc2cc(C(C)(C)C)c(O)c(C(C)(C)C)c2)cc(C(C)(C)C)c1O | inactive | – |
| COC(=O)CCCC(=O)OC | inactive | – |
| CN(C)c1ccc(Cc2ccc(N(C)C)cc2)cc1 | inactive | – |
| CC(C)OP(=O)(CP(=O)(OC(C)C)OC(C)C)OC(C)C | inactive | – |
| COC(=O)c1cccnc1 | inactive | – |
| CCOC(=O)n1ccn(C)c1=S | inactive | – |
| Cc1ccc(S(=O)(=O)N=C=O)cc1 | – | -16% (inactive) |
| CC(C)CCCCCCCOC(=O)CCCCC(=O)OCCCCCCCC(C)C | inactive | – |
| C=C(C)CNCC | inactive | – |
| CCCCC(C=O)CC (configuration not stated) | inactive | – |
| O=C(O)/C=C/C(=O)O | inactive | – |
| CC(=O)OCc1ccco1 | inactive | – |
| O=C(O)c1cc2ccccc2cc1O | inactive | – |
| CCNc1cccc(C)c1 | inactive | – |
| COc1ccc(OC)cc1 | inactive | – |

Biological target: Bile acid receptor (Homo sapiens) (UniProt Q96RI1)
Experiment: qHTS assay to identify small molecule antagonists of the farnesoid-X-receptor (FXR) signaling pathway (AID 743217; active means well fitted inhibition curve with a large enough effect in the signal ratio in the repeat runs, not every such curve was filed as active; the % refers to the signal ratio)
Details: HEK293T FXR-UAS-bla, beta-lactamase ratio, CDCA-stimulated, 16 h; series mostly up to 62.6 µM; activity change, negative = inhibition: at the top concentration
Method in brief: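 FXR-UAS-bla HEK 293T cells pre-incubated 5 h at 37 °C, then exposed to compounds with chenodeoxycholic acid (50 uM final) for 16 h at 37 °C. Beta-lactamase reporter read by LiveBLAzer B/G FRET substrate fluorescence after 2 h at room temperature.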

Sequence of Bile acid receptor (Homo sapiens) (Q96RI1 whole entry, looked up): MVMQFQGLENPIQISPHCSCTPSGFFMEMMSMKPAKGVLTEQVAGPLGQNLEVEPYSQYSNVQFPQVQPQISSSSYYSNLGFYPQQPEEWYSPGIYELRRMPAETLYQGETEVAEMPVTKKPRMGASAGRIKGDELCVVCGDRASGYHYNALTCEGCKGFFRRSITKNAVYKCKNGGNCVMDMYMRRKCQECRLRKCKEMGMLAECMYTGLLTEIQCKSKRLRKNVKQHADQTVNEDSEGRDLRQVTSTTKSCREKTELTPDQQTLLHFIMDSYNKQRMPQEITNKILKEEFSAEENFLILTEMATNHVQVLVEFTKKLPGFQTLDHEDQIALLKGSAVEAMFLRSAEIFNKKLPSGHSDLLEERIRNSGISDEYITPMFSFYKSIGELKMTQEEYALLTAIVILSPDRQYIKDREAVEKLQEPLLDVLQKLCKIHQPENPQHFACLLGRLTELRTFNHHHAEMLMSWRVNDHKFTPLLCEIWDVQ

| SMILES | outcome | activity change, negative = inhibition |
| --- | --- | --- |
| CC(C)CC(=O)CC(C)CC(C)C (configuration not stated) | inactive | – |
| O=C(O)CCCCCCCCC(=O)O | inactive | – |
| NC(=S)NNC(N)=S | – | 1.62% (inactive) |
| c1ccc(Oc2ccccc2)cc1 | inactive | – |
| O=[N+]([O-])c1ccc2nc[nH]c2c1 | inactive | – |
| C[Si]1(C)O[Si](C)(C)O[Si](C)(C)O[Si](C)(C)O1 | inactive | – |
| CC(C)c1cccc(C(C)C)c1 | – | -2.05% [at 81.1 µM] (inactive) |
| O=C1c2ccccc2CCc2ccccc21 | inactive | – |
| CC(C)=CCl | inactive | – |
| COc1ccc([N+](=O)[O-])cc1N | inactive | – |
| CC(C)(C)c1cc(Cc2cc(C(C)(C)C)c(O)c(C(C)(C)C)c2)cc(C(C)(C)C)c1O | inactive | – |
| COC(=O)CCCC(=O)OC | inactive | – |
| CN(C)c1ccc(Cc2ccc(N(C)C)cc2)cc1 | inactive | – |
| CC(C)OP(=O)(CP(=O)(OC(C)C)OC(C)C)OC(C)C | inactive | – |
| CCOC(=O)n1ccn(C)c1=S | inactive | – |
| CC(CCl)OP(=O)(OC(C)CCl)OC(C)CCl (configuration not stated) | inactive | – |
| CC(C)CCCCCCCOC(=O)CCCCC(=O)OCCCCCCCC(C)C | inactive | – |
| CC(=O)c1ccc(O)cc1 | – | 7.09% (inactive) |
| CCCCC(C=O)CC (configuration not stated) | – | -9.97% [at 81.1 µM] (inactive) |
| C=C(C)C(=O)OCC(C)C | inactive | – |
| CCNc1ccccc1 | inactive | – |
| N#Cc1ccccc1 | inactive | – |

Test system: not listed separately
Experiment: qHTS assay to identify small molecule agonists of the farnesoid-X-receptor (FXR) signaling pathway - cell viability counter screen (AID 743218); further: nearly all actives have a fitted effect of over 45% in size
Details: FXR-bla HEK293T viability, CellTiter-Glo luminescence, 16 h; series mostly up to 62.6 µM; viability change, negative = cytotoxic: at the top concentration
Method in brief: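 FXR-UAS-bla HEK 293T cells, plated 5 h at 37 C, were exposed to compounds for 16 h at 37 C. CellTiter-Glo was then added to the same wells as the bla readout; luminescence read after 30 min at room temperature.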

| SMILES | outcome | viability change, negative = cytotoxic |
| --- | --- | --- |
| CC(C)CC(=O)CC(C)CC(C)C (configuration not stated) | inactive | – |
| O=C(O)CCCCCCCCC(=O)O | inactive | – |
| CN(C)c1ccc(O)c2c1C[C@H]1C[C@H]3[C@H](N(C)C)C(=O)C(C(N)=O)=C(O)[C@@]3(O)C(=O)C1=C2O | inactive | – |
| c1ccc(Oc2ccccc2)cc1 | inactive | – |
| CCCCCCCCCCN | inactive | – |
| O=[N+]([O-])c1ccc2nc[nH]c2c1 | inactive | – |
| C[Si]1(C)O[Si](C)(C)O[Si](C)(C)O[Si](C)(C)O1 | inactive | – |
| CC(C)c1cccc(C(C)C)c1 | inactive | – |
| O=C1c2ccccc2CCc2ccccc21 | inactive | – |
| CC(C)=CCl | inactive | – |
| C=CC[N+](C)(C)CC=C | inactive | – |
| COc1ccc([N+](=O)[O-])cc1N | inactive | – |
| O=C(O)c1ccc(C(=O)O)c(C(=O)O)c1 | inactive | – |
| NCCCCCCN | inactive | – |
| NCCNCCN | inactive | – |
| CCCCCC(=O)O | inactive | – |
| CC(C)(C)c1cc(Cc2cc(C(C)(C)C)c(O)c(C(C)(C)C)c2)cc(C(C)(C)C)c1O | inactive | – |
| COC(=O)CCCC(=O)OC | inactive | – |

| SMILES | outcome | viability change, negative = cytotoxic |
| --- | --- | --- |
| CN(C)c1ccc(Cc2ccc(N(C)C)cc2)cc1 | – | 6.51% [at 81.1 µM] (inactive) |
| CC(C)OP(=O)(CP(=O)(OC(C)C)OC(C)C)OC(C)C | inactive | – |
| COC(=O)c1cccnc1 | inactive | – |
| CCOC(=O)n1ccn(C)c1=S | inactive | – |
| Cc1ccc(S(=O)(=O)N=C=O)cc1 | inactive | – |
| CC(CCl)OP(=O)(OC(C)CCl)OC(C)CCl (configuration not stated) | inactive | – |
| CC(C)CCCCCCCOC(=O)CCCCC(=O)OCCCCCCCC(C)C | inactive | – |
| CC(=O)c1ccc(O)cc1 | inactive | – |
| C=C(C)CNCC | inactive | – |
| CCCCC(C=O)CC (configuration not stated) | inactive | – |
| C=C(C)C(=O)OCC(C)C | inactive | – |
| CCNc1ccccc1 | inactive | – |
| O=C(O)/C=C/C(=O)O | inactive | – |
| CC(=O)OCc1ccco1 | – | -3.25% (inactive) |
| O=C(O)c1cc2ccccc2cc1O | inactive | – |
| CCNc1cccc(C)c1 | inactive | – |
| COc1ccc(OC)cc1 | inactive | – |
| N#Cc1ccccc1 | inactive | – |

Biological target: Bile acid receptor (Homo sapiens) (UniProt Q96RI1)
Experiment: qHTS assay to identify small molecule agonists of the farnesoid-X-receptor (FXR) signaling pathway (AID 743220; active means well fitted activation curve with a large enough effect in the signal ratio in the repeat runs, not every such curve was filed as active; the % refers to the signal ratio)
Details: HEK293T FXR-UAS-bla, beta-lactamase FRET ratio, 16 h; series mostly up to 62.6 µM; activation: at the top concentration
Method in brief: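 Beta-lactamase reporter under UAS control in GeneBLAzer FXR HEK 293T cells (5000/well) measured with LiveBLAzer FRET substrate after 2 h at room temperature. Compound exposure lasted 16 h at 37C.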

| SMILES | outcome | activation |
| --- | --- | --- |
| CC(C)CC(=O)CC(C)CC(C)C (configuration not stated) | inactive | – |
| O=C(O)CCCCCCCCC(=O)O | inactive | – |
| NC(=S)NNC(N)=S | inactive | – |
| c1ccc(Oc2ccccc2)cc1 | inactive | – |
| O=[N+]([O-])c1ccc2nc[nH]c2c1 | inactive | – |
| C[Si]1(C)O[Si](C)(C)O[Si](C)(C)O[Si](C)(C)O1 | inactive | – |
| CC(C)c1cccc(C(C)C)c1 | inactive | – |
| O=C1c2ccccc2CCc2ccccc21 | inactive | – |
| CC(C)=CCl | inactive | – |
| COc1ccc([N+](=O)[O-])cc1N | inactive | – |
| CC(C)(C)c1cc(Cc2cc(C(C)(C)C)c(O)c(C(C)(C)C)c2)cc(C(C)(C)C)c1O | inactive | – |
| COC(=O)CCCC(=O)OC | inactive | – |
| CN(C)c1ccc(Cc2ccc(N(C)C)cc2)cc1 | inactive | – |
| CC(C)OP(=O)(CP(=O)(OC(C)C)OC(C)C)OC(C)C | inactive | – |
| CCOC(=O)n1ccn(C)c1=S | inactive | – |
| CC(CCl)OP(=O)(OC(C)CCl)OC(C)CCl (configuration not stated) | – | 1.4% (inactive) |
| CC(C)CCCCCCCOC(=O)CCCCC(=O)OCCCCCCCC(C)C | inactive | – |
| CC(=O)c1ccc(O)cc1 | inactive | – |
| CCCCC(C=O)CC (configuration not stated) | inactive | – |
| C=C(C)C(=O)OCC(C)C | inactive | – |
| CCNc1ccccc1 | inactive | – |
| N#Cc1ccccc1 | inactive | – |
